In the supplement of paper PMC8728848:
The full list was thinned out, with the strongest signals kept by preference.

How the values were obtained:
Assay in all cases: glycan array binding signal (z-score within array); higher = stronger binding
Settings in all cases: glycan notation: IUPAC condensed, linker removed
[1] = target: Fuc(a1-2)Gal(b1-3)GalNAc(b1-4)[Neu5Ac(a2-3)]Gal(b1-4)Glc
Procedure, shortened: (§1)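 The binding signal is a Z-score computed within each array and averaged over linkers. Arrays of the same protein sequence at different concentrations or buffers were also averaged together. Data originate from 3228 arrays in the Consortium for Functional Glycomics database, kept only where the protein sequence was available.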

[2] = target: Fuc(a1-2)[Gal(a1-4)]Gal(b1-4)GlcNAc
Procedure, shortened: as §1

[3] = target: Fuc(a1-2)[GalNAc(a1-3)]Gal(b1-3)GalNAc(b1-3)Gal(a1-4)Gal(b1-4)Glc
Procedure, shortened: as §1

[4] = target: Fuc(a1-2)[GalNAc(a1-3)]Gal(b1-4)GlcNAc(b1-3)Gal(b1-4)GlcNAc
Procedure, shortened: as §1

[5] = target: Fuc(a1-3)[Gal(b1-4)]GlcNAc
Procedure, shortened: as §1

[6] = target: Fuc(a1-3)[Gal(b1-4)]GlcNAc(b1-6)GalNAc
Procedure, shortened: as §1

Fuc(a1-4)GlcNAc = target: Fuc(a1-4)GlcNAc
Procedure, shortened: as §1

[7] = target: Gal(a1-3)Gal(b1-3)GlcNAc(b1-2)Man(a1-3)[Gal(a1-3)Gal(b1-3)GlcNAc(b1-2)Man(a1-6)]Man(b1-4)GlcNAc(b1-4)GlcNAc
Procedure, shortened: as §1

[8] = target: Gal(a1-3)Gal(b1-3)[Fuc(a1-4)]GlcNAc(b1-2)Man(a1-3)[Gal(a1-3)Gal(b1-3)[Fuc(a1-4)]GlcNAc(b1-2)Man(a1-6)]Man(b1-4)GlcNAc(b1-4)GlcNAc
Procedure, shortened: as §1

[9] = target: Gal(a1-3)Gal(b1-4)GlcNAc(b1-2)Man(a1-3)[Gal(a1-3)Gal(b1-4)GlcNAc(b1-2)Man(a1-6)]Man(b1-4)GlcNAc(b1-4)GlcNAc
Procedure, shortened: as §1

[10] = target: Gal(a1-3)Gal(b1-4)GlcNAc(b1-3)GalNAc
Procedure, shortened: as §1

[11] = target: Gal(a1-3)[Gal(a1-4)]Gal(b1-4)GlcNAc
Procedure, shortened: as §1

[12] = target: Gal(a1-4)Gal(b1-3)GlcNAc(b1-2)Man(a1-3)[Gal(a1-4)Gal(b1-3)GlcNAc(b1-2)Man(a1-6)]Man(b1-4)GlcNAc(b1-4)GlcNAc
Procedure, shortened: as §1

[13] = target: Gal(b1-3)GlcNAc(b1-2)Man(a1-3)[GlcNAc(b1-4)][Gal(b1-3)GlcNAc(b1-2)Man(a1-6)]Man(b1-4)GlcNAc(b1-4)GlcNAc
Procedure, shortened: as §1

[14] = target: Gal(b1-3)GlcNAc(b1-3)GalNAc
Procedure, shortened: as §1

[15] = target: Gal(b1-3)[Fuc(a1-4)]GlcNAc(b1-3)Gal(b1-4)[Fuc(a1-3)]GlcNAc
Procedure, shortened: as §1

[16] = target: Gal(b1-4)GlcNAc(a1-6)Gal(b1-4)GlcNAc
Procedure, shortened: as §1

[17] = target: Gal(b1-4)GlcNAc(b1-3)Gal(b1-3)GalNAc
Procedure, shortened: as §1

[18] = target: Gal(b1-4)GlcNAc(b1-3)Gal(b1-3)GlcNAc
Procedure, shortened: as §1

[19] = target: Gal(b1-4)GlcNAc(b1-3)Gal(b1-4)GlcNAc
Procedure, shortened: as §1

[20] = target: Gal(b1-4)GlcNAc(b1-3)Gal(b1-4)GlcNAc(b1-2)[Gal(b1-4)GlcNAc(b1-3)Gal(b1-4)GlcNAc(b1-6)]Man(a1-6)[Gal(b1-4)GlcNAc(b1-3)Gal(b1-4)GlcNAc(b1-2)Man(a1-3)]Man(b1-4)GlcNAc(b1-4)[Fuc(a1-6)]GlcNAc
Procedure, shortened: as §1

[21] = target: Gal(b1-4)GlcNAc(b1-3)Gal(b1-4)GlcNAc(b1-3)Gal(b1-4)GlcNAc(b1-2)[Gal(b1-4)GlcNAc(b1-3)Gal(b1-4)GlcNAc(b1-3)Gal(b1-4)GlcNAc(b1-6)]Man(a1-6)[Gal(b1-4)GlcNAc(b1-3)Gal(b1-4)GlcNAc(b1-3)Gal(b1-4)GlcNAc(b1-2)Man(a1-3)]Man(b1-4)GlcNAc(b1-4)[Fuc(a1-6)]GlcNAc
Procedure, shortened: as §1

[22] = target: Gal(b1-4)GlcNAc(b1-3)Gal(b1-4)GlcNAc(b1-3)Gal(b1-4)GlcNAc(b1-3)Gal(b1-4)GlcNAc(b1-2)Man(a1-3)[Gal(b1-4)GlcNAc(b1-3)Gal(b1-4)GlcNAc(b1-3)Gal(b1-4)GlcNAc(b1-3)Gal(b1-4)GlcNAc(b1-2)Man(a1-6)]Man(b1-4)GlcNAc(b1-4)[Fuc(a1-6)]GlcNAc
Procedure, shortened: as §1

[23] = target: Gal(b1-4)GlcNAc(b1-3)Gal(b1-4)GlcNAc(b1-3)Gal(b1-4)GlcNAc(b1-3)Gal(b1-4)GlcNAc(b1-2)[Gal(b1-4)GlcNAc(b1-3)Gal(b1-4)GlcNAc(b1-3)Gal(b1-4)GlcNAc(b1-3)Gal(b1-4)GlcNAc(b1-6)]Man(a1-6)[Gal(b1-4)GlcNAc(b1-3)Gal(b1-4)GlcNAc(b1-3)Gal(b1-4)GlcNAc(b1-3)Gal(b1-4)GlcNAc(b1-2)Man(a1-3)]Man(b1-4)GlcNAc(b1-4)[Fuc(a1-6)]GlcNAc
Procedure, shortened: as §1

[24] = target: Gal(b1-4)GlcNAc(b1-3)Gal(b1-4)GlcNAc(b1-3)Gal(b1-4)GlcNAc(b1-3)Gal(b1-4)GlcNAc(b1-3)Gal(b1-4)GlcNAc(b1-2)Man(a1-3)[Gal(b1-4)GlcNAc(b1-3)Gal(b1-4)GlcNAc(b1-3)Gal(b1-4)GlcNAc(b1-3)Gal(b1-4)GlcNAc(b1-3)Gal(b1-4)GlcNAc(b1-2)Man(a1-6)]Man(b1-4)GlcNAc(b1-4)[Fuc(a1-6)]GlcNAc
Procedure, shortened: as §1

[25] = target: Gal(b1-4)GlcNAc(b1-3)[GlcNAc(b1-6)]Gal(b1-4)GlcNAc
Procedure, shortened: as §1

[26] = target: Gal(b1-4)GlcNAc(b1-6)[Gal(b1-4)GlcNAc(b1-3)]GalNAc
Procedure, shortened: as §1

[27] = target: Gal3S(b1-4)[Fuc(a1-3)]GlcNAc6S
Procedure, shortened: as §1

Gal6P(b1-4)GlcNAc = target: Gal6P(b1-4)GlcNAc
Procedure, shortened: as §1

[28] = target: GalNAc(b1-3)Gal(a1-6)Gal(b1-4)Glc
Procedure, shortened: as §1

B1: GS13971A-bth-447-22-447 (Bacteroides thetaiotaomicron) (protein)
chain: EDVDNERSKGMFSASQSGFSTIEVYDLGPLNKIDLSIAKAGLEDTGGTVTFSVEQSLLDSLNNADGTSYQLLPPECYTIENATYSVSPGGDRRVTGGSLVYDPHKIYNLCGFDELKYVLPLRVSSTGTPMNSDRTATLYGFIVKEAIVRLASTGGDFVVEGGTTTSPMNLDTEISFENEWDLTTSFATKGADYVDNYNSANSTYYIPLPSDFYTLPDVTIAKGKTTGGSAISLLGETLPPGNYLLPVSLGGLSGQGDASINIDKETVANYFVIKQGGPINRDHWTVTANTEEKTGEVSAAYPHNGQTISLIDGEINTFWHSKWQGGEVAPPYEIILDMGKENSVSQLGLIARQNALTSMNLEIYAGDDGETWNLIGKYFFDGSIKTEQMVPVKACDARWIRIYIPTLGSGSSVGHLAEIYVYGTDK
[1]
  glycan array binding signal (z-score): -0.611
[2]
  glycan array binding signal (z-score): 1.4
[3]
  glycan array binding signal (z-score): -0.418
[4]
  glycan array binding signal (z-score): -0.622
[5]
  glycan array binding signal (z-score): 0.548
[6]
  glycan array binding signal (z-score): 0.414
Fuc(a1-4)GlcNAc
  glycan array binding signal (z-score): 12.2
[7]
  glycan array binding signal (z-score): -0.916
[8]
  glycan array binding signal (z-score): 0.437
[9]
  glycan array binding signal (z-score): 0.313
[10]
  glycan array binding signal (z-score): 0.741
[11]
  glycan array binding signal (z-score): 3.1
[12]
  glycan array binding signal (z-score): 0.513
[13]
  glycan array binding signal (z-score): 0.373
[14]
  glycan array binding signal (z-score): 0.748
[15]
  glycan array binding signal (z-score): 1.09
[16]
  glycan array binding signal (z-score): 0.525
[17]
  glycan array binding signal (z-score): -0.104
[18]
  glycan array binding signal (z-score): 0.498
[19]
  glycan array binding signal (z-score): -1.12
[20]
  glycan array binding signal (z-score): 2.62
[21]
  glycan array binding signal (z-score): 0.617
[22]
  glycan array binding signal (z-score): 2.21
[23]
  glycan array binding signal (z-score): 2.31
[24]
  glycan array binding signal (z-score): 2.91
[25]
  glycan array binding signal (z-score): 0.129
[26]
  glycan array binding signal (z-score): -0.463
[27]
  glycan array binding signal (z-score): 0.338
Gal6P(b1-4)GlcNAc
  glycan array binding signal (z-score): -0.674
[28]
  glycan array binding signal (z-score): -0.007
